# Screening data from PubChem.
# A selection: hits, their analogues and other compounds. The true share with any hit is near 31%.
# CYP2C19 inhib: inhibitors of human CYP2C19. P33261. CYP2C19 Supersomes, luciferin-H EGE luminescence, 30 min. inhibition, % at 5 µM. 96,000 tested, 21% active. AID 778;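 active = CYP2C19 inhibition above a set limit at 5 µM in the primary screen, cut at about 50% in these data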;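 also: plate controls were negative control wells for no effect and 2.5 mM tranylcypromine positive control for full effect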
# Target sequence (P33261 whole entry, looked up): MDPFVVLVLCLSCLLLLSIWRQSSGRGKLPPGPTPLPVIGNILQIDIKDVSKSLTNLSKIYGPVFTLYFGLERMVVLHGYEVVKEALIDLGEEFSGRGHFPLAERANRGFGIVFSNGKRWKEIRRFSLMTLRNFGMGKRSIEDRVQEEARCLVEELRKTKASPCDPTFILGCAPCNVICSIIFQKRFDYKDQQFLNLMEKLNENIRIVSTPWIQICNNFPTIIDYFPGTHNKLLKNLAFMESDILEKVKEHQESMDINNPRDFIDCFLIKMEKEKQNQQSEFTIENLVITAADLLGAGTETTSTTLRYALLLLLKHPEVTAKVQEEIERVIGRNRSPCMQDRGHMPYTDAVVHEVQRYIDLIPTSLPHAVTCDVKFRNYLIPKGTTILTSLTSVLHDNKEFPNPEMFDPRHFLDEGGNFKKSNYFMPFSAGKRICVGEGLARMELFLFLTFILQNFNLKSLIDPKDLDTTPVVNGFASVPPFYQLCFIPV
# CYP2C9 act: increases human cytochrome P450 2C9 activity | P11712 | activation factor at 5 µM | 96,000 tested, 1.4% active | recombinant CYP2C9, luciferin-H conversion, luminescence; hits give high values; factor 1 = untreated enzyme, 0 = blocked;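 active = activation factor of 2 or more for CYP2C9 at a 5 µM dose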;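 also: 0 = sulfaphenazole-blocked wells and 1 = vehicle-only wells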
# CYP2C19 activ: increases human CYP2C19 enzyme activity | recombinant CYP2C19, luciferin-H EGE luminescence; hits give high values; 0 = fully inhibited enzyme, 1 = untreated enzyme | AID 1025 | activation factor at 5 µM | 96,000 tested, under 10 active;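 active = activation factor of at least 2 at 5 µM in the primary screen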;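 also: 0 = wells with 2.5 mM tranylcypromine and 1 = vehicle-only wells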
# PLAP activator: human PLAP activation; P05187; purified PLAP enzyme, luminescent substrate read-out; hits give high values; activation fold at 20 µM; 96,000 tested, 1.2% active; in the data active = activation fold above about 2
# CYP2C9 inh: inhibitors of human CYP2C9. 96,000 tested, 20% active. P11712. inhibition, % at 5 µM. CYP2C9 Supersomes, luciferin-H conversion, luminescence;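 active = blocking of liver enzyme CYP2C9 beyond about 50% at 5 µM, limit read from the data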
# * marks the source's active call; other numbers are inactive results.
SMILES,CYP2C19 inhib,CYP2C9 act,CYP2C19 activ,PLAP activator,CYP2C9 inh
CC1(C)NC(=O)N(CC(O)COc2ccc(-c3ccccc3)cc2)C1=O (stereo not drawn),44,0.9,0.6,1.1,13
CCCN1CCC(N(C)CCc2ccc(OC)c(OC)c2)CC1,-8,1.1,1.1,1.2,-6
Cc1noc(/C=C/N(C)C)c1S(=O)(=O)N1CCCC(C(=O)NC2CCCCC2C)C1 (stereo not drawn),15,0.5,0.9,1.6,47
Cc1c(NS(=O)(=O)c2ccc3c(c2)CCN3C(=O)C2CC2)c(=O)n(-c2ccccc2)n1C,12,1.1,0.9,1.1,-6
Cc1ccccc1OCc1nnc2n1CC(C)S2 (stereo not drawn),6,0.9,0.9,0.9,14
O=C(c1cccc(F)c1)N1CCc2ccccc2C1,70*,0.9,0.3,0.9,9
CC(=O)Nc1ccc(S(=O)(=O)Oc2cccc(N3C(=O)C4CCCCC4C3=O)c2)cc1 (stereo not drawn),41,0.2,0.6,1,75*
Cn1ccnc1C(=O)c1cc(=O)c2ccccc2o1,22,1.1,0.8,1.1,-6
Cc1ccc(F)cc1NC(=O)Cc1ncc(C(F)(F)F)cc1Cl,51*,0.9,0.5,0.9,7
c1ccc(-c2ccc(-n3ccnc3)cc2)cc1,99*,0.1,0,0.7,90*
Cc1noc(C)c1CSc1ccc(Br)cc1,96*,0.9,0,1.1,11
C=C(C)CSc1nc(C)c(Cc2ccccc2)c(=O)[nH]1,49,0.8,0.5,1.1,23
CCOc1ccc2nc(NC(=O)CSc3nc4cccnc4n3C)sc2c1,-10,1.2,1.1,1,-23
COc1ccc(C(=O)Nc2cccc(-c3nnc(-c4ccco4)o3)c2)cc1,42,0.4,0.6,1.6,60*
Cc1ccccc1Cn1c(C(C)O)nc2ccccc21 (stereo not drawn),59*,1,0.4,1,-3
CCCN1C(=O)/C(=C/c2ccc(N3CCCC3)c(C)c2)NC1=S,53*,0.5,0.5,0.7,53*
CCOC(=O)c1cnn(CCOC(=O)C2CC2)c1NC(=O)C1CC1,19,0.9,0.8,1.1,10
Cc1ccccc1NC(=S)NCCC(c1ccccc1)c1ccccc1,63*,0.4,0.4,1,64*
Cc1c(C(=O)N2CC(C)OC(C)C2)sc2nc(-c3ccc(F)cc3)cn12 (stereo not drawn),-12,1.1,1.1,1.4,-9
O=C(Nc1ccc(O)cc1)c1ccc(C(=O)c2ccccc2)o1,15,0.8,0.8,0.8,16
O=c1c2cnn(-c3ccccc3)c2ncn1Cc1ccccc1F,-7,0.8,1.1,1,20
CC(C)(C)c1ccccc1OCC(=O)Nc1ncn[nH]1,42,0.8,0.6,2*,21
COc1cc(C)c(S(=O)(=O)Nc2ccccc2F)cc1C,88*,0.5,0.1,1,52*
CCOC(=O)c1ccc(CSc2nnc(-c3ccncc3)n2N)cc1,68*,0.6,0.3,1,38
CCOC(=O)c1c(CN2CCCCC2)n(C)c2ccc(OC)c(S(=O)(=O)c3ccccc3)c12,2,0.9,1,1.4,9
SMILES,CYP2C19 inhib,CYP2C9 act,CYP2C19 activ,PLAP activator,CYP2C9 inh
O=C(Nc1cnc2ccccc2c1)c1cccnc1,-4,0.8,1,1,16
O=C(Cn1c(C2CC2)nc2ccccc2c1=O)Nc1ccc(Br)cc1,56*,0.5,0.4,0.9,51*
COc1cccc(C(=O)NC(C)C(c2cccs2)N2CCOCC2)c1 (stereo not drawn),8,0.8,0.9,1.1,21
Cc1cc(C)n(-c2nc(SCC(=O)Nc3nccs3)c3c4c(sc3n2)COC(C)(C)C4)n1,38,0.2,0.6,1.3,77*
CN(CC(=O)NCc1cccs1)S(=O)(=O)c1cccc2nsnc12,83*,1.2,0.2,1,-25
COC(=O)Cc1cc(=O)[nH]c(/N=C(\N)Nc2ccc(C)cc2)n1,-12,0.9,1.1,2.1*,9
O=C(c1ccc(CNc2c(N3CCCC3)c(=O)c2=O)cc1)N1CCc2ccccc2C1,35,0.5,0.6,1.6,50*
CC1=CC(C)(C)Nc2ccc(OC(=O)c3ccco3)cc21,78*,1.5,0.2,1,-46
O=C(NCc1ccc(Cl)cc1)c1noc2c1CCCCC2,20,0.6,0.8,0.9,44
O=C(CSc1nnc2scc(-c3ccccc3)n12)N1CCN(Cc2ccccc2)CC1,41,0.5,0.6,1.8,49
COc1cccc(C(CC(=O)Nc2cccc3ccccc23)NC(=O)c2ccccc2)c1 (stereo not drawn),50,0.2,0.5,1.1,81*
Cc1cc(NCc2ccc(F)cc2Cl)n2nnnc2n1,7,0.8,0.9,0.6,17
COc1cc2cc(CN(Cc3nnnn3Cc3ccccc3)CC3CCCO3)c(=O)[nH]c2cc1OC (stereo not drawn),98*,0.3,0,1.7,68*
COc1ccc(OC)c(-c2cc(C3CCN(c4ncccc4[N+](=O)[O-])CC3)[nH]n2)c1,22,0.5,0.8,1.3,49
O=C(OCCCN1CCCC1)C1(c2ccccc2)CCCC1,0,1.1,1,1,-14
COc1ccc(-c2ccc(=O)n(CC(=O)Nc3ccc(C(=O)NC4CC4)cc3)n2)cc1OC,16,0.7,0.8,1.1,28
CCc1cc2c(N3CCN(c4ccccc4)CC3)ncnc2s1,35,0.4,0.7,0.9,56*
CCCCSc1nc(C)c(C(C)=O)cc1C#N,35,0.7,0.7,1,29
CCOC(=O)N1CCN(C(=O)CSc2nnc(-c3cc(OC)cc(OC)c3)o2)CC1,30,0.7,0.7,1.3,29
c1ccc(-n2c(-c3ccncc3)nnc2-c2cccs2)cc1,71*,0.5,0.3,0.9,54*
O=C(CSc1ncn[nH]1)Nc1ccc2c(c1)OCCO2,27,0.8,0.7,0.9,24
O=C(NCc1ccc2c(c1)OCO2)C1CCCN(S(=O)(=O)c2cccc3nonc23)C1 (stereo not drawn),14,0.4,0.9,1.1,64*
Cc1ccc(NC(=O)CC2COc3ccccc3O2)cc1 (stereo not drawn),69*,0.7,0.3,1,29
O=C(CC(=O)c1ccccc1O)c1ccc(F)cc1,49,0.9,0.5,0.7,11
COC(=O)c1cc(NC(=O)C23CCC(C)(C(=O)O2)C3(C)C)cc(C(=O)OC)c1 (stereo not drawn),-1,0.9,1,1,13
O=C(COC(=O)c1cccnc1Cl)c1cccc(Cl)c1,56*,1,0.4,0.8,2
C/C(Cl)=C/CN1C(=O)C2C3C=CC(C3)C2C1=O (stereo not drawn),73*,0.7,0.3,0.9,29
CC(=O)C1=C(O)C(=O)N(c2cccnc2)C1c1ccc(Cl)cc1 (stereo not drawn),1,0.8,1,1,24
O=C(O)C1CC(c2ccc(F)cc2)=NO1 (stereo not drawn),-2,1,1,0.8,-2
CCOC(=O)COc1ccc(S(=O)(=O)N2CCN(c3ccc(F)cc3)CC2)cc1,22,0.5,0.8,0.9,50*
